Bioassay records (PubChem)
Sampled rows, rich in hits. Any-hit rate of the full collection: about 0.9%.
PPARg SRC-2 ag = PPARgamma-driven SRC-2 recruitment agonism; P37231; activation, % at 8 µM; actives 0.34% (n = 200,000); AID 1032; PPARgamma LBD-SRC-2 recruitment, biochemical; in the data active = activation above about 22%;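 note: 0% = vehicle and 100% = reference agonist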
Target sequence (P37231 whole entry, looked up, the tested form may be a part): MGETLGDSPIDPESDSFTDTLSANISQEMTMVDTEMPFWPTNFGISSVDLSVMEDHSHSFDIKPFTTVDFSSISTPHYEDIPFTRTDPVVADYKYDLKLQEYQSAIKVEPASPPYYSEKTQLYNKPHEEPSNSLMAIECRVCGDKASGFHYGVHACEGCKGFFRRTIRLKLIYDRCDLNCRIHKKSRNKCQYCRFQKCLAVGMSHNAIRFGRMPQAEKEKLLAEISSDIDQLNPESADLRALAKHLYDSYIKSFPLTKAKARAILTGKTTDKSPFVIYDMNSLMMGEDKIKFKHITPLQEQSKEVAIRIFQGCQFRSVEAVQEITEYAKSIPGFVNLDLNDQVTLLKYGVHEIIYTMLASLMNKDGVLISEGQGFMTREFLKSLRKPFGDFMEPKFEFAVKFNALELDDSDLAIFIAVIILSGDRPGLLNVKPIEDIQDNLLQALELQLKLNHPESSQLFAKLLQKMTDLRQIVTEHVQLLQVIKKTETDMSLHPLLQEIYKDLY
SRC1 TRFRET art = TR-FRET artefact, counter-screen to PPARgamma/SRC-1 agonist assay; TR-FRET detection artefact counter-screen, emission ratio; active compounds read high; TR-FRET ratio at 8 µM; actives 0.34% (n = 99,000); in the data active = TR-FRET ratio above about 2300
PPARg SRC-3 ag = agonists of human PPARgamma SRC-3 coactivator recruitment; AID 731; activation, % at 8 µM; actives 0.26% (n = 200,000); biochemical PPARgamma/SRC-3 coactivator recruitment assay; in the data active = activation above about 23%;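 note: 0% = DMSO and 100% = reference agonist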
PPARg SRC1 recr = PPARgamma-driven SRC-1 recruitment agonism; P37231; PPARgamma-SRC-1 coactivator recruitment biochemical assay; activation, % at 8 µM; actives 0.41% (n = 200,000); AID 631; in the data active = activation above about 19%;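 note: 0% = DMSO and 100% = reference agonist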
SRC3 TRFRET art = flags TR-FRET format artefacts in PPARgamma SRC-3 recruitment agonist screen; TR-FRET artefact counter-screen, PPARgamma/SRC-3 format; active compounds read high; TR-FRET ratio at 8 µM; actives 0.39% (n = 99,000)
TR-FRET SRC-2 ct = TR-FRET artefact, counter-screen to PPARgamma/SRC-2 agonist assay; active compounds read high; TR-FRET ratio at 8 µM; actives 0.4% (n = 200,000); AID 1049
Numbers without * were called inactive. Cut-off read from the data, not from the text of the source, unless noted: active = TR-FRET ratio above about 2000; inactive = the rest.

How did Cc1nc(N2CCCCC2)c2c(C)c(C(=O)Nc3cccc(C(F)(F)F)c3)sc2n1 do in these assays?
PPARg SRC-2 ag: 14; SRC1 TRFRET art: 2255; PPARg SRC-3 ag: 12; PPARg SRC1 recr: 7; SRC3 TRFRET art: 2057*; TR-FRET SRC-2 ct: 1762

Results for O=C(COC(=O)CCN1C(=O)c2cccc([N+](=O)[O-])c2C1=O)NCc1ccccc1 ?
PPARg SRC-2 ag: 4; SRC1 TRFRET art: 1745; PPARg SRC-3 ag: 1; PPARg SRC1 recr: 4; SRC3 TRFRET art: 1749; TR-FRET SRC-2 ct: 1993*

Results for CCOC(=O)C1C(=O)C=C(c2ccc(C)cc2)CC1c1ccccc1 (stereo not drawn) ?
PPARg SRC-2 ag: 11; SRC1 TRFRET art: 2102; PPARg SRC-3 ag: 0; PPARg SRC1 recr: 8; SRC3 TRFRET art: 1705; TR-FRET SRC-2 ct: 2001*

What do the screens show for `N#C/C(=C\c1ccc(Cl)cc1)c1nc2ncccc2[nH]1`?
PPARg SRC-2 ag: 1; PPARg SRC-3 ag: 3; PPARg SRC1 recr: 4; TR-FRET SRC-2 ct: 1352

What do the screens show for `O=C(/C(C=Nc1ccc(Br)cc1)=C(/O)c1ccco1)C(F)(F)F`?
PPARg SRC-2 ag: -1; SRC1 TRFRET art: 1710; PPARg SRC-3 ag: 0; PPARg SRC1 recr: 2; SRC3 TRFRET art: 1422; TR-FRET SRC-2 ct: 1543

How did O=C1CCCN1CCNC(=S)Nc1ccccc1 do in these assays?
PPARg SRC-2 ag: 0; PPARg SRC-3 ag: 11; PPARg SRC1 recr: 1; TR-FRET SRC-2 ct: 1426

How did O=C(/C=C/c1ccc(Br)cc1)c1ccc(NC(=O)c2ccco2)cc1 do in these assays?
PPARg SRC-2 ag: 1; SRC1 TRFRET art: 2646*; PPARg SRC-3 ag: 6; PPARg SRC1 recr: 4; SRC3 TRFRET art: 14077*; TR-FRET SRC-2 ct: 5699*

How did CCOC(=O)c1ccc(NC(=O)c2ccccc2N(C)S(=O)(=O)c2ccccc2)cc1 do in these assays?
PPARg SRC-2 ag: 2; SRC1 TRFRET art: 1732; PPARg SRC-3 ag: -2; PPARg SRC1 recr: 6; SRC3 TRFRET art: 1438; TR-FRET SRC-2 ct: 1589

What do the screens show for `COc1ccc(C2=NN(C(=O)CSc3cn(C)c4ccccc34)C(c3ccc(OC)cc3)C2)cc1` (stereo not drawn)?
PPARg SRC-2 ag: 5; PPARg SRC-3 ag: 9; PPARg SRC1 recr: 0; TR-FRET SRC-2 ct: 9469*

Results for CC(C)n1c(SCC(=O)NCc2ccco2)nc2c1c(=O)n(C)c(=O)n2C ?
PPARg SRC-2 ag: 3; PPARg SRC-3 ag: -1; PPARg SRC1 recr: 20*; TR-FRET SRC-2 ct: 1612

How did COc1cccc(C2C(C(=O)c3cccs3)=C(O)C(=O)N2CCN(C)C)c1OC (stereo not drawn) do in these assays?
PPARg SRC-2 ag: 10; PPARg SRC-3 ag: 1; PPARg SRC1 recr: -2; TR-FRET SRC-2 ct: 1515

How did O=C(CCC1CCCN(C(=O)C2=CCCCC2)C1)N1CCN(c2ccccn2)CC1 (stereo not drawn) do in these assays?
PPARg SRC-2 ag: -3; SRC1 TRFRET art: 1823; PPARg SRC-3 ag: 3; PPARg SRC1 recr: 25*; SRC3 TRFRET art: 1738; TR-FRET SRC-2 ct: 1611

What do the screens show for `Nc1cc(C(F)(F)F)ccc1Nc1ccccc1`?
PPARg SRC-2 ag: 1; SRC1 TRFRET art: 2055; PPARg SRC-3 ag: 0; PPARg SRC1 recr: 1; SRC3 TRFRET art: 1736; TR-FRET SRC-2 ct: 1688

Results for COC(=O)c1sc(N2C(=O)c3oc4ccccc4c(=O)c3C2c2cccs2)nc1C (stereo not drawn) ?
PPARg SRC-2 ag: -2; PPARg SRC-3 ag: -2; PPARg SRC1 recr: -6; TR-FRET SRC-2 ct: 1363

Results for Cc1cnc(NC(=O)c2ccncc2)s1 ?
PPARg SRC-2 ag: -2; SRC1 TRFRET art: 1821; PPARg SRC-3 ag: -2; PPARg SRC1 recr: -5; SRC3 TRFRET art: 1433; TR-FRET SRC-2 ct: 1181

How did O=C(Nc1ccccn1)c1cc(-c2cccc(Cl)c2)nc2ccccc12 do in these assays?
PPARg SRC-2 ag: 5; SRC1 TRFRET art: 2351*; PPARg SRC-3 ag: 2; PPARg SRC1 recr: 14; SRC3 TRFRET art: 2298*; TR-FRET SRC-2 ct: 1804

How did COc1ccc(C2(O)CCN(CC(=O)Nc3nccs3)CC2)c(OC)c1 do in these assays?
PPARg SRC-2 ag: 4; PPARg SRC-3 ag: 1; PPARg SRC1 recr: 8; TR-FRET SRC-2 ct: 1972*

How did Cc1ccc(Nc2ncccc2C(N)=O)cc1[N+](=O)[O-] do in these assays?
PPARg SRC-2 ag: 8; SRC1 TRFRET art: 1804; PPARg SRC-3 ag: 5; PPARg SRC1 recr: 0; SRC3 TRFRET art: 1641; TR-FRET SRC-2 ct: 1710
